Gli-Sufu antag = Gli-Sufu pathway antagonism | Sufu-KO-LIGHT fibroblasts, Gli luciferase reporter luminescence | 0.74% of 340,000 active | inhibition, % at 5 µM;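 active = inhibition above about 55%, limit read from the data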
NR3A LBD binder = NR3A (human) ligand-binding domain modulation | NR3A LBD differential scanning fluorimetry, Tm shift; 0% = protein alone, 100% = glycine-bound protein | Tm shift relative to glycine control, % at 25 µM | 2.5% of 340,000 active;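 active = melting temperature shift of at least 10% of the positive control shift, at one fixed dose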
Beta cell apopt = beta cell apoptosis inhibition | 0.8% of 300,000 active | AID 435005 | protection from apoptosis, % (test concentration not listed) | INS-1E cytokine-induced death, ATP luminescence, 48 h; percent of positive-control rescue, neutral wells zero;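 active = Every replicate reaches about 75%, or at least half do and their mean reaches it too, limit read from the data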;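 also: higher means more ATP so stronger rescue from cytokine killing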
Mdm2-MdmX inh = inhibitors of human Mdm2/MdmX interaction. SaOS-2 split-luciferase Mdm2/MdmX complementation, luminescence. inhibition, % at 8 µM. 3% of 330,000 active;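 active = inhibition of at least 50% at 8 µM in the primary screen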
Target sequence (O15151 whole entry, looked up): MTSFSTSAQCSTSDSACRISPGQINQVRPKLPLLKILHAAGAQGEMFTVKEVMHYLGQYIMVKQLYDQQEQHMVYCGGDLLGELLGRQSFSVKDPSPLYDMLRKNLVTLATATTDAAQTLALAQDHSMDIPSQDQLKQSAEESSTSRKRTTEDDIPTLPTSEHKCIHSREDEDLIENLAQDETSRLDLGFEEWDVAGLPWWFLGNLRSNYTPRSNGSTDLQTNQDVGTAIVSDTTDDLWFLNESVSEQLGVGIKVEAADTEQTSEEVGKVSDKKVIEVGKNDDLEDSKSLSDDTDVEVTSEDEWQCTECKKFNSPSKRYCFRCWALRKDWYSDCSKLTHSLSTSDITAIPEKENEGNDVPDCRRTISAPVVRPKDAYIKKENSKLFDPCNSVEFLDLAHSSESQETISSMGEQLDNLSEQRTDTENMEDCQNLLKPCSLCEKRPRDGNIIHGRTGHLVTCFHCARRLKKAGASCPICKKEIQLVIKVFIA
Target sequence (Q00987 whole entry, looked up): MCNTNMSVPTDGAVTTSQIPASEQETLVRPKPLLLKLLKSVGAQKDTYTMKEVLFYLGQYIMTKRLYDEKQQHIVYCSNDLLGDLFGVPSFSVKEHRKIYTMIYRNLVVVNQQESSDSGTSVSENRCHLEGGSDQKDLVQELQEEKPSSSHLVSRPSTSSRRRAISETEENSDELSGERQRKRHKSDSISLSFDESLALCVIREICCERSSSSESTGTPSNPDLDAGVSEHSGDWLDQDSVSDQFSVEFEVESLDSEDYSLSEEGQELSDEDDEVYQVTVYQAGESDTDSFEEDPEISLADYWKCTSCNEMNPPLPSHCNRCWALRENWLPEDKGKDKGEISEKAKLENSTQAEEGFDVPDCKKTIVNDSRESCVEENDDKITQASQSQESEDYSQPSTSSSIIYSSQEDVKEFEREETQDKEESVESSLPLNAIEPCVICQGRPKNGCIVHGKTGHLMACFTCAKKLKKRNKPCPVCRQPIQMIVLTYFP
MPTP block = permeability transition pore inhibition; isolated mouse mitochondria, Ca2+ swelling absorbance, 30 min; inhibition, % at 10 µM; AID 602449; 1.4% of 360,000 active;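 active = inhibition of 50% or more, scaled per plate between neutral and stimulator controls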
CSC inhib = cancer stem cell inhibition | inhibition, % at 7.5 µM | cancer stem cell-like cells viability, luminescence | AID 2717 | 1.1% of 300,000 active; in the data active = inhibition above about 75%; tested in HMLE shEcad cells
Mdm2 MdmX conf = human Mdm2/MdmX binding inhibition, confirmed; shares compounds with Mdm2-MdmX inh; luminescent assay; inhibition, % at 8 µM; 55% of 10,000 active; AID 489028; in the data active = inhibition above about 40%
Full FLuc ctr = full-length luciferase inhibition in Mdm2/MdmX counter-screen; shares compounds with Mdm2-MdmX inh; AID 504607; SaOS-2 full-length luciferase counterscreen, luminescence; 77% of 6,200 active; inhibition, % at 8 µM;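 active = mean inhibition at 8 µM reaching about 37%, which flags the compound as non-specific, limit read from the data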;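 also: p53-null SaOS-2 cells with luciferase driven by a doxycycline-inducible promoter; compound on cells about two nights before reading with doxycycline added after day one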
Of the large screens only hits and unclear results are named; the others gave an inactive call (follow-up assays come after a bar, where shown). A selection: hits, their analogues and other compounds. The true share with any hit is near 6.6%.

Cc1ccc(/C=C2\SC(=S)N(CCCC(=O)Nc3ccccn3)C2=O)cc1	Mdm2-MdmX inh 68.9 | Mdm2 MdmX conf 68.3 | Full FLuc ctr 51.5
CCCCN1C(=O)C(=O)NC[C@@H]1CC1CCCCC1	none (no result: Gli-Sufu antag, NR3A LBD binder, Beta cell apopt, Mdm2-MdmX inh, CSC inhib)
Cc1cc(C)c(CN2CCN(C(=O)Cn3ccc(N)nc3=O)CC2)c(C)c1	none
O=C(CN1CCCc2ccccc21)N/N=C/c1ccccc1O	Beta cell apopt 98.8, Mdm2-MdmX inh 77.1 | Mdm2 MdmX conf 63.1 | Full FLuc ctr inactive
CCOC(=O)C(=O)NNc1ccccc1OC	none
O=C(Nc1cc(Cl)ccc1Cl)c1cc(-c2ccco2)on1	Mdm2-MdmX inh 62 | Mdm2 MdmX conf inactive
FC(F)(F)c1cccc(-c2nc3nc(Cl)c(Cl)nc3[nH]2)c1	Beta cell apopt 99.1, Mdm2-MdmX inh 80.1, CSC inhib 75.6 | Mdm2 MdmX conf 74.8 | Full FLuc ctr 69.4
Cn1c(=O)c2c(SCC(=O)Nc3ccccc3F)nc(-c3ccccc3F)nc2n(C)c1=O	Mdm2-MdmX inh 71 | Mdm2 MdmX conf inactive | Full FLuc ctr 61
c1ccc(COc2ccccc2CNC23CC4CC(CC(C4)C2)C3)cc1	Mdm2-MdmX inh 96 | Mdm2 MdmX conf 70 | Full FLuc ctr 59
CCOC(=O)c1cc(-c2cc(OC)c(OC)c(OC)c2)nc2c1c(=O)[nH]c(=O)n2Cc1ccccc1	Mdm2-MdmX inh 57 | Mdm2 MdmX conf 56 | Full FLuc ctr 86
O=C(Nc1nc(-c2ccccc2)cs1)c1ccc2c(c1)S(=O)(=O)c1ccccc1C2=O	Mdm2-MdmX inh 74 | Mdm2 MdmX conf inactive
CCc1cc(=O)oc2cc(C)cc(OC(C)C(=O)NC(Cc3c[nH]c4ccc(O)cc34)C(=O)O)c12 (stereo not given)	none
COc1cccc(-c2nn(C)c3sc(C(=O)NCc4ccccn4)cc23)c1	Mdm2-MdmX inh 55 | Mdm2 MdmX conf 41 | Full FLuc ctr 77
CN=c1scc(-c2cccs2)n1/N=C/c1ccccc1O	Gli-Sufu antag 81, Mdm2-MdmX inh 95 | Mdm2 MdmX conf 96 | Full FLuc ctr inactive
CCCCN(c1ccc(C(=O)OC)cc1)S(=O)(=O)c1ccccc1	Mdm2-MdmX inh 62.2 | Mdm2 MdmX conf inactive
CCc1nc2ccc(C(=O)NCCNC(C)=O)cn2c1N(CC)CCOC	none (no result: Gli-Sufu antag, NR3A LBD binder, Beta cell apopt, Mdm2-MdmX inh, CSC inhib)
O=c1cc2oc3cc(O)c(O)cc3c(-c3ccccc3O)c-2cc1O	none (no result: Beta cell apopt, Mdm2-MdmX inh, CSC inhib)
CC(C)Cn1c2c(c(=O)[nH]c1=O)C(C(F)(F)F)(C(F)(F)F)N=C(CCC1CCCCC1)N2	Mdm2-MdmX inh 52 | Mdm2 MdmX conf 71 | Full FLuc ctr 52
COc1cccc(-c2nc(Oc3cc(C)cc(C)c3)c3ccccc3n2)c1O	Mdm2-MdmX inh 64.5 (no result: Gli-Sufu antag, NR3A LBD binder, MPTP block) | Mdm2 MdmX conf inactive
O=C(CSC1=NS(=O)(=O)c2cc(F)ccc2N1)Nc1cccc(F)c1	none
O=C1/C(=C\c2ccccc2)SC(=S)N1CCC(=O)N1CCCCC1CCO (stereo not given)	Mdm2-MdmX inh 72 | Mdm2 MdmX conf inactive
S=C(NCCc1ccc(Cl)cc1)NC1CC1	none
CCN(CC(=O)NCCCn1ccnc1)S(=O)(=O)c1ccc(C)cc1	none
CCn1c(COc2ccc(Cl)cc2)nnc1SCC(=O)Nc1ccc2c(c1)OCO2	none
O=C(N[C@@H](Cc1ccccc1)C(=O)CCl)OCc1ccccc1	Mdm2-MdmX inh 96 | Mdm2 MdmX conf 85 | Full FLuc ctr inactive
CCC(=O)Nc1ccc(C(=O)NNC(=O)CCCCC(=O)NNC(=O)c2ccc(NC(=O)CC)cc2)cc1	none (no result: Gli-Sufu antag, NR3A LBD binder, Beta cell apopt, Mdm2-MdmX inh, CSC inhib)
O=C1c2ccccc2C(=O)c2[nH]c(=O)[nH]c21	Mdm2-MdmX inh 69 (no result: Beta cell apopt, CSC inhib) | Mdm2 MdmX conf 44 | Full FLuc ctr 48
CCN1CCN(C(c2ccc(C(F)(F)F)cc2)c2ccc3cccnc3c2O)CC1 (stereo not given)	Beta cell apopt 86, Mdm2-MdmX inh 74, CSC inhib 104 | Mdm2 MdmX conf 78 | Full FLuc ctr inactive
O=C(CN1C(=O)CCC1=O)Nc1ccc(Cc2ccc(NC(=O)CN3C(=O)CCC3=O)cc2)cc1	none
CCOC(=O)N1CCN(C(=S)NC)CC1	none
O=C1CC(=Nc2ccccc2)NN1c1ccccc1	Mdm2-MdmX inh 58.4, CSC inhib 129.7 | Mdm2 MdmX conf inactive
Cn1nnnc1Sc1ncnc2scc(-c3ccccc3)c12	Mdm2-MdmX inh 78 | Mdm2 MdmX conf inactive
COc1cccc(N=Nc2ccc(O)c3ncccc23)c1	Gli-Sufu antag 68, Beta cell apopt 104, Mdm2-MdmX inh 82, CSC inhib 123 | Mdm2 MdmX conf 92 | Full FLuc ctr inactive
CSc1ccc(S(=O)(=O)N2CCC(C(=O)NCc3ccccn3)CC2)cc1	none
CN(CC(=O)Nc1ccc(Cl)c(C(F)(F)F)c1)C(=O)COc1cccc2cccnc12	none (no result: Gli-Sufu antag, NR3A LBD binder, Beta cell apopt, Mdm2-MdmX inh, CSC inhib)
O=C(CNc1ccc2ccccc2c1)N/N=C/C=C/c1cccc([N+](=O)[O-])c1	NR3A LBD binder 22, Mdm2-MdmX inh 82 | Mdm2 MdmX conf inactive
CCc1ccc(C(=O)C(C)OC(=O)Cc2n[nH]c(=O)c3ccccc23)cc1 (stereo not given)	Mdm2-MdmX inh 58.6 (no result: CSC inhib) | Mdm2 MdmX conf 74.2 | Full FLuc ctr 57.7
CN(C)C=NC(=O)c1[nH]c2ccc(Cl)cc2c1-c1ccccc1	Mdm2-MdmX inh 80 | Mdm2 MdmX conf inactive
CCN(CC)CCN(Cc1cc2cc(C)cc(C)c2[nH]c1=O)C(=S)NCc1ccco1	none
CC(O)CNc1nc2c(c(=O)n(Cc3cccc(Cl)c3)c(=O)n2C)n1C (stereo not given)	none
N/C(=N\OC(=O)c1ccc(Cl)c([N+](=O)[O-])c1)c1ccccc1	Mdm2-MdmX inh 64.9 | Mdm2 MdmX conf inactive
COc1ccc(OC)c(NC(=O)CC(NC(C)=O)c2ccccc2)c1 (stereo not given)	none
COc1ccc(C(=O)NCCn2cc(SCC(N)=O)c3ccccc32)cc1	none
CN[C@H]1CCc2cc(OC)c(OC)c(OC)c2-c2ccc(N(C)CC(OC)OC)c(=O)cc21	Mdm2-MdmX inh 71.1, CSC inhib 80.2 | Mdm2 MdmX conf 48.6 | Full FLuc ctr 66.1
Cc1cccc(NC(=O)c2nc[nH]c2C(=O)N[C@@H](CCCCNC(=O)OC(C)(C)C)C(=O)OC(C)(C)C)c1	Mdm2-MdmX inh 61 (no result: CSC inhib) | Mdm2 MdmX conf inactive
CC(=O)c1ccc(OCCCC(=O)Nc2cc(S(=O)(=O)N3CCCCC3)ccc2C)cc1	none (no result: Beta cell apopt, CSC inhib)
